# Experimental data from PubChem BioAssay AID686978 (National Center for Advancing Translational Sciences (NCATS), 2013).
# In all, about 420,000 compounds went through this assay and about 64,000 (15%) were called active. Another 27% or so got no clear call; they are omitted. A selection follows. Values without a mark were called inactive. Calls follow the shape of the dose curve; as a rule, active = well fitted inhibition curve with a large enough effect; inconclusive = small, poorly fitted or top-dose-only effect; inactive = flat fitted curve, though single readings scatter.
# Test: qHTS for Inhibitors of human tyrosyl-DNA phosphodiesterase 1 (TDP1): qHTS in cells in absence of CPT; also: nearly all actives have a fitted effect of over 55% in size
# Conditions: DT40 Tdp1-/- hTDP1 cells, no CPT, ATP luminescence, 48 h; activity change, negative = growth inhibition: at 46.2 µM (top of the series)
# How it was run: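 No-CPT arm: Tdp1-/-;hTDP1 DT40 cells (400/well) plus compounds, incubated ≥48 hr at 37 °C. Readout CellTiter-Glo luminescence.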
# % is scaled to controls: 0 for no effect and ±100 for the full control effect; potency is read from the fitted curve at half-maximal effect.
SMILES,"activity change, negative = growth inhibition",Potency
O=C(NC1CCCC1)c1ccc(Br)s1,-11.5%,–
CC(CN1CCCCC1)c1ccccc1 (stereo not drawn),-5.65%,–
O=C(NCc1ccccc1Cl)c1csc2c1CCCCC2,-22%,–
CC(=O)CSc1nc(CCc2ccccc2)c(C#N)c(=O)[nH]1,-5.37%,–
COC1=NC2=NCCN2C(OC)=N1,-14%,–
CCC(C)NC(=O)C1CCC(=O)N1Cc1ccc(C)cc1 (stereo not drawn),4.13%,–
NNC(=O)CNC(c1ccccc1)c1cc(Cl)ccc1NC(=O)c1ccccc1 (stereo not drawn),-9.24%,–
CCOC(=O)NC(=O)CSc1nnc(SCCC(=O)O)s1,-12.6%,–
COc1ccc(CCNC(=O)CCCn2c(=O)c3ccccc3n(Cc3ccc(F)cc3Cl)c2=O)cc1OC,-1.95%,–
Cc1cnc(NC(=O)Cn2cnc3c2c(=O)n(C)c(=O)n3C)s1,-7.75%,–
C=CCNC(=S)N/N=C/c1ccc(C)s1,–,7.31 µM (active)
CN1OC[C@@H]2CN(C(=O)c3cccnc3)[C@H](c3ccc(N4CCCCC4)cc3)C[C@@H]21,12.5%,–
CCOc1ccc(CCNC(=O)COC(=O)c2ccc(C)c(S(=O)(=O)N3CCOCC3)c2)cc1OCC,-3.81%,–
COc1cccc(-c2cnc(C(O)c3ccccc3OC)[nH]2)c1 (stereo not drawn),-18.7%,–
COC(=O)CSc1nc(C)c2ccc(OC)cc2n1,-3.51%,–
COc1ccc(OCC(=O)N2CCOCC2)cc1,–,inactive
CCCCCc1ccc(-c2cn(Cc3ccc4ccccc4c3)nn2)cc1,–,inactive
Cc1ccc2nnn(Cc3cccc(C(C)(C)C)c3O)c2c1,–,11.6 µM (active)
O=C(CCN1Cc2ccccc2OC(c2ccccc2)C1)N[C@@H]1CS(=O)(=O)C[C@H]1O (stereo partly drawn),-13.3%,–
CCOc1ccc(NS(=O)(=O)c2ccc(OCC(=O)NCCCOC)cc2)cc1,-13%,–
Cc1nnc(NC(=O)CCCOc2ccccc2)s1,-5.9%,–
CCOC(=O)C1CCCN(C(=O)CSc2nnc3nc(C)cc(C)n23)C1 (stereo not drawn),–,20.6 µM (active)
CCOC(=O)c1ccc(CSc2nnc3cc(C)c4ccccc4n23)cc1,–,20.6 µM (active)
COc1ccc(OC)c(NC(=O)C2CCN(S(=O)(=O)c3ccc(C)cc3)CC2)c1,-19.3%,–
COc1ccc(-c2cc(C(=O)NCCCn3ccnc3)no2)cc1,-20.9%,–
COc1ccc(NC(=O)N2CCCn3nc(C)cc32)cc1OC,-3.6%,–
CN(C(=O)C1CCOC1)c1nnc(-c2cccnc2)s1 (stereo not drawn),-7.53%,–

SMILES,"activity change, negative = growth inhibition",Potency
CCOc1ccccc1CNC(=O)c1ccc2c(c1)nc1n2CCC(C)C1 (stereo not drawn),-5.23%,–
CS(=O)(=O)N(Cc1nc2sc3c(c2c(=O)[nH]1)CCCC3)C1CCCCC1,–,23.1 µM (active)
O=C(NCC(O)c1ccc([N+](=O)[O-])cc1)C1CCCCC1 (stereo not drawn),13.8%,–
CCCCN1CC(c2nc3ccccc3n2CCCCOc2ccc(C)cc2C)CC1=O (stereo not drawn),–,5.8 µM (active)
CO/N=C(\C(=O)N[C@@H]1C(=O)N2C(C(=O)O)=CCS[C@H]12)c1csc(N)n1,-2.2%,–
CN=C(c1ccccc1)c1c(C)cccc1C,-12.2%,–
CCC(CO)Oc1cc(NC(=O)c2cccc(F)c2)c2ncn(C(C)C)c2c1 (stereo not drawn),-28.2%,–
Cc1ccc2nc(SC(C)C(=O)NCc3ccco3)[nH]c2c1 (stereo not drawn),-9.56%,–
CCOC(=O)c1cccc(NC(=O)CN2C(=O)C3CC=CCC3C2=O)c1 (stereo not drawn),-23.4%,–
O=c1oc(-c2ccco2)nc2sc3c(c12)CCCCC3,-13.5%,–
CSc1nc(N(C)NC(=O)c2cccc(C)c2)c2ccccc2n1,–,0.0146 µM (active)
Cc1occc1-c1nnc(SCC(=O)NC2(C#N)CCCC2)n1C,-12.1%,–
CCC(C)NC(=O)CN(C1CCCCC1)S(C)(=O)=O (stereo not drawn),-11.3%,–
COc1cccc(NC(=O)NCCN2CCCCC2)c1,–,inactive
O=S(=O)(Nc1cc(S(=O)(=O)N2CCOCC2)ccc1N1CCCC1)c1cccs1,-19.9%,–
COc1cc(OC)cc(C(=O)Nc2ccc3nc(Nc4cccc(C(F)(F)F)c4)cc(C)c3c2)c1,–,5.8 µM (active)
CN(C)CCNC(=O)C(C(=O)c1ccccc1)n1ccccc1=O (stereo not drawn),-6.39%,–
O=c1c(F)cn(C2CCCO2)c(=O)n1Cc1ccccc1Cl (stereo not drawn),7.15%,–
NS(=O)(=O)c1cccnc1Nc1cccc(Cl)c1,-28.7%,–
COc1ccc(-c2nnc(-c3ccc4ccccc4c3)o2)cc1,-22%,–
CC(C)(Oc1ccc(Cl)cc1)C(=O)OCC(=O)NCCc1ccc(S(N)(=O)=O)cc1,-6.13%,–
COc1ccccc1NC(=O)CCSc1nnc(-c2ccc(O)cc2)o1,-19.5%,–
O=[N+]([O-])c1cccc(Nc2c3ccccc3nc3ccccc23)c1,–,16.4 µM (active)
O=C(NCc1cccnc1)c1ccc2nc([C@@H]3O[C@H](CO)[C@H](O)[C@H](O)[C@H]3O)[nH]c2c1,-3.78%,–
c1ccc2c(c1)CSc1sccc1C2=C1CCNCC1,–,16.4 µM (active)
O=C(COC(=O)c1cnccn1)Nc1cccc2ccccc12,-7.74%,–
